From PubChem BioAssay (NCATS)
Records with an inconclusive call do not appear. Entries that show only a call come without a potency. Activity calls are given as the source filed them. Unless noted, calls come from the whole dose curve; as a rule, active = well fitted curve in the direction sought with a large enough effect; inconclusive = small, poorly fitted or top-dose-only effect, or another doubt; inactive = no such curve, though single readings can be large; an effect the other way counts as inactive or inconclusive.

What was measured:
[1] = tested on: Zika virus NS2B-NS3 protease (linked construct); assay: Primary screen NINDS Rhodamine qHTS for Zika virus inhibitors (AID 1347160); details: purified NS2B-NS3 protease, Rhodamine110 substrate fluorescence; series mostly up to 57.1 µM; note: nearly all actives have a fitted effect of over 55% in size
How it was run: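 Purified linked NS2B-NS3 protease (NS2B hydrophilic domain joined to NS3 protease by flexible linker), 25 nM in 10 mM Tris-HCl pH 8.0, 0.01% Tween 20. Compounds titrated, 15 min preincubation at room temperature; 1.5 microM Rhodamine110 substrate, FITC fluorescence change over 15 min.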

[2] = HPAF-II Cancer Cell Toxicity qHTS against the NCATS CANVASS Library (AID 1347346); details: HPAF-II viability, CellTiter-Glo ATP luminescence, 72 h; series mostly up to 38.3 µM; note: nearly all actives have a fitted effect of over 55% in size
How it was run: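 HPAF-II cells were seeded at 1000 cells/well, allowed to settle for 4 h at 37 degrees C, then exposed to compounds in an 11-point series for 72 h. Viability was read by CellTiter-Glo luminescence.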

[3] = UWB1.289 Cancer Cell Toxicity qHTS against the NCATS CANVASS Library (AID 1347347); details: UWB1.289 viability, CellTiter-Glo luminescence, 72 h; series mostly up to 38.3 µM; note: nearly all actives have a fitted effect of over 60% in size
How it was run: (§1)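 Bortezomib titration and single-dose wells served as plate controls. Test compounds, 11 points, acted on 1000 cells/well for 72 h at 37 degrees C; CellTiter-Glo luminescence quantified remaining viable cells.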

[4] = OV-SAHO Cancer Cell Toxicity qHTS against the NCATS CANVASS Library (AID 1347348); details: OV-SAHO viability, CellTiter-Glo luminescence, 72 h; series mostly up to 38.3 µM; note: nearly all actives have a fitted effect of over 55% in size
How it was run: as §1

[5] = SW1088 Cancer Cell Toxicity qHTS against the NCATS CANVASS Library (AID 1347350); details: SW1088 viability, CellTiter-Glo luminescence, 72 h; series mostly up to 38.3 µM; note: nearly all actives have a fitted effect of over 75% in size
How it was run: as §1

[6] = U-118MG Cancer Cell Toxicity qHTS against the NCATS CANVASS Library (AID 1347351); details: U-118MG viability, CellTiter-Glo luminescence, 72 h; series mostly up to 38.3 µM
How it was run: as §1

[7] = COV-362 Cancer Cell Toxicity qHTS against the NCATS CANVASS Library (AID 1347352); details: COV-362 viability, CellTiter-Glo luminescence, 72 h; series mostly up to 38.3 µM
How it was run: (§2)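 Cells were seeded at 1000 per well and allowed to settle 4 hours at 37 degrees C before pin transfer of compounds as an 11-point series. Viability was read by CellTiter-Glo luminescence after 72 hours' exposure.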

[8] = HEK-293 Cancer Cell Toxicity qHTS against the NCATS CANVASS Library (AID 1347355); details: HEK-293 viability, CellTiter-Glo luminescence, 72 h; series mostly up to 46.1 µM; note: nearly all actives have a fitted effect of over 65% in size
How it was run: as §2

[9] = HPAF-II 24hr Apoptosis Induction qHTS against the NCATS CANVASS Library (AID 1347356); details: HPAF-II caspase-3/7 Caspase-Glo luminescence; series mostly up to 46.1 µM
How it was run: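 HPAF-II cells (500/well) in DMEM + 10% FBS were treated with an 11-point compound series for 24 hours at 37 degrees C. Caspase-3/7 activity was then read by Caspase-Glo DEVD luminescence after 15 min.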

[10] = HEK293 18hr Apoptosis Induction qHTS against the NCATS CANVASS Library (AID 1347357); details: HEK293 caspase-3/7 Caspase-Glo luminescence; series mostly up to 46.1 µM
How it was run: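 Luminescent caspase-3/7 signal is measured in HEK293 cells exposed for 18 hours to an 11-point concentration series; doxorubicin serves as the plate control.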

[11] = HPAF-II 12hr Apoptosis Induction qHTS against the NCATS CANVASS Library (AID 1347358); details: HPAF-II caspase-3/7 Caspase-Glo luminescence; series mostly up to 46.1 µM
How it was run: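 HPAF-II cells (500/well, DMEM + 10% FBS) were exposed to compounds for 12 hours at 37 degrees C. Caspase-3/7 activity was then read by Caspase-Glo 3/7 luminescence after 15 min at room temperature.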

[12] = target: Mitogen-activated protein kinase 10 (Mus musculus) (UniProt Q61831); assay: JNK3 AlphaScreen Assay (AID 530; active = well fitted curve in either direction with a large enough effect, not every such curve was filed as active;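 note: kinase came from lysate of stimulated human HepG2 cells; signal reports phosphorylation of biotinylated GST-cJun 1-79 at Ser73 with 10 µM ATP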); details: JNK3 lysate, c-Jun phosphorylation; series mostly up to 57.1 µM
How it was run: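 JNK3 came from HepG2 lysates pre-activated with IL-1beta and TNF-alpha and phosphorylated biotinylated GST-cJun (1-79) at 10 uM ATP, pH 7.6, room temperature. Compounds were titrated. AlphaScreen signal used anti-phospho-cJun (Ser73) antibody.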

[13] = target: Ubiquitin carboxyl-terminal hydrolase 1 (Homo sapiens) (UniProt O94782); assay: Inhibitors of USP1/UAF1: Pilot qHTS (AID 504865); details: purified USP1/UAF1, Ub-rhodamine cleavage fluorescence; series mostly up to 114 µM;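 note: rhodamine fluorescence freed from ubiquitin-rhodamine substrate followed over time; top concentration of the series differs between compounds; nearly all actives have a fitted effect of over 35% in size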
Sequence of Ubiquitin carboxyl-terminal hydrolase 1 (Homo sapiens) (O94782 whole entry, looked up): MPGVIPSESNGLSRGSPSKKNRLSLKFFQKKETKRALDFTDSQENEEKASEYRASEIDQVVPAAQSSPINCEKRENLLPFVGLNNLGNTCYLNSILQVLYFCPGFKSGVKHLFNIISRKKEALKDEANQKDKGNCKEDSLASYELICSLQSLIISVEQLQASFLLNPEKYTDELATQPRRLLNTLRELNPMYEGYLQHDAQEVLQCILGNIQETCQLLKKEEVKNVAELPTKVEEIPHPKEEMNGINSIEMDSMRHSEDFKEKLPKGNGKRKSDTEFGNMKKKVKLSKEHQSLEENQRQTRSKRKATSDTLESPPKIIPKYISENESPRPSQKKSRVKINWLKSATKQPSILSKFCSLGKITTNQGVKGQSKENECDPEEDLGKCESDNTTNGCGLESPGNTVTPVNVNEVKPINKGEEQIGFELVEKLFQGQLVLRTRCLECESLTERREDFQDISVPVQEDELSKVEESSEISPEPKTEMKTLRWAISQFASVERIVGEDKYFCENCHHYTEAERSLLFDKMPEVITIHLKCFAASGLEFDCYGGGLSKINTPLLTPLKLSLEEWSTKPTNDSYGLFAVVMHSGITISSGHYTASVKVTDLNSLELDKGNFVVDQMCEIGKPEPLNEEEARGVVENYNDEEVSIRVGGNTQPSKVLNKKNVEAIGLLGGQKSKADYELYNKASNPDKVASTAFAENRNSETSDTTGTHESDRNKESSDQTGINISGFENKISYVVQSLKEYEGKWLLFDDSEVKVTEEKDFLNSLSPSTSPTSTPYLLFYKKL
How it was run: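 Kinetic fluorescence assay: 1nM USP1/UAF1, 15 min compound preincubation, then 150nM Ub-Rho; 480/540 nm.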

[14] = target: Cytochrome P450 3A4 (Homo sapiens) (UniProt P08684); assay: qHTS Assay for Inhibitors and Substrates of Cytochrome P450 3A4 (AID 884); details: recombinant CYP3A4, Luciferin-PPXE luminescence; series mostly up to 57.1 µM; note: nearly all actives have a fitted effect of over 50% in size; note: potency is the fitted concentration of half-maximal effect
Sequence of Cytochrome P450 3A4 (Homo sapiens) (P08684 whole entry, looked up): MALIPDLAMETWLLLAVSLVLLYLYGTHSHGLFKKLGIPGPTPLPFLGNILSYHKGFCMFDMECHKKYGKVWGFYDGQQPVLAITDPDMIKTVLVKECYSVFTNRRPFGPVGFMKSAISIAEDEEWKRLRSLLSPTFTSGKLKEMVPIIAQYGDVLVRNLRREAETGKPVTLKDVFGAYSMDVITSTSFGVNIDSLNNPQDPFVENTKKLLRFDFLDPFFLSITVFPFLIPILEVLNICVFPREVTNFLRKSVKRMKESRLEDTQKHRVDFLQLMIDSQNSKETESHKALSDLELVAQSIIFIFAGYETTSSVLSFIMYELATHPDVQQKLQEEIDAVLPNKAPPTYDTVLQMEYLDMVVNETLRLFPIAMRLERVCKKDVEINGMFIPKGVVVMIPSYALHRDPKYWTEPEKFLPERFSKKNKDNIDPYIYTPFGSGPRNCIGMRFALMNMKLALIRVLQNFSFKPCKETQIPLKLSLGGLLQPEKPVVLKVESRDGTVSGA
How it was run: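 20 nM human CYP3A4 with 25 uM Luciferin-PPXE (at KM) in 200 mM KPO4, preincubated 10 min with compound; NADPH regeneration started a 60 min RT reaction. Luciferin detected by luminescence, normalized to 57 uM ketoconazole as full inhibition.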

[15] = target: Cytochrome P450 3A4 (Homo sapiens) (UniProt P08684); assay: qHTS Assay for Activators of Cytochrome P450 3A4 (AID 885); details: recombinant CYP3A4, Luciferin-PPXE luminescence, 60 min; series mostly up to 57.1 µM; note: nearly all actives have a fitted effect of over 65% in size
How it was run: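 20nM CYP3A4 + 25uM Luciferin-PPXE (=KM), 200mM KPO4; cpd 10 min RT; NADPH regen, 60 min RT; stop w/ detection buffer, 20 min; luminescence. Normalized to 57 uM ketoconazole.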

[16] = target: Arylsulfatase A (Homo sapiens) (UniProt P15289); assay: qHTS screen for enhancers of Arylsulfatase A (ASA1): LOPAC Validation Assay (AID 720538); details: ASA enzyme activity, LOPAC qHTS enhancer assay; series mostly up to 57.5 µM
Sequence of Arylsulfatase A (Homo sapiens) (P15289 whole entry, looked up): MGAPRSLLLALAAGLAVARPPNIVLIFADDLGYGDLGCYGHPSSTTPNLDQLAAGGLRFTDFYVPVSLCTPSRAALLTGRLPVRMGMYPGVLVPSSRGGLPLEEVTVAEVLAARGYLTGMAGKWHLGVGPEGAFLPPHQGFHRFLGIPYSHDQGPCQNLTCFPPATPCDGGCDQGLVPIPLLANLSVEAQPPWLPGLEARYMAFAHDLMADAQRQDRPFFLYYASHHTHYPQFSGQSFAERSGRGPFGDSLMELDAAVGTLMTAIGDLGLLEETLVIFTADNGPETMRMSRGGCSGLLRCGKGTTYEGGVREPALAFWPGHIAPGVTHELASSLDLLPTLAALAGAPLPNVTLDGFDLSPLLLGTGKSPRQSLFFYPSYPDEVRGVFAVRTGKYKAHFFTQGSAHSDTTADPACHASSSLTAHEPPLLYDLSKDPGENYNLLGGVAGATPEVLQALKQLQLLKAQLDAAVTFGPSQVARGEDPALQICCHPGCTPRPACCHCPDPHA
How it was run: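 First, ASA-I179S fibroblasts from an MLD patient adhered for 6 hrs. Next, compounds were added for 48h. Then pNCS substrate (0.5mM final) with lysis buffer reacted 14h at room temperature before NaOH stop and fluorescence measurement.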

[17] = qHTS profiling of the MIPE4 collection as inhibitors of Plasmodium falciparum (3D7) proliferation (AID 743344; call rule not given here); details: P. falciparum 3D7 in erythrocytes, SYBR Green DNA fluorescence, 72 h; at 28.5 µM (top of the series) unless noted
How it was run: (§3)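 Erythrocytes infected with P. falciparum (0.3% parasitemia, 2.5% hematocrit) incubated with compounds 72 h at 37 C, 5% CO2. Lysis with saponin/Triton buffer containing SYBR Green I, overnight at room temperature in the dark; DNA fluorescence (485/535 nm) normalised to 0.29 uM artemisinin and DMSO.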

[18] = qHTS profiling of the MIPE4 collection as inhibitors of Plasmodium falciparum (DD2) proliferation (Rep 2) (AID 743346; call rule not given here); details: P. falciparum Dd2 in erythrocytes, SYBR Green DNA, 72 h; at 28.5 µM (top of the series) unless noted
How it was run: as §3

[19] = qHTS profiling of the MIPE4 collection as inhibitors of Plasmodium falciparum (HB3) proliferation (AID 743347; call rule not given here); details: P. falciparum HB3 in erythrocytes, SYBR Green DNA, 72 h; at 28.5 µM (top of the series) unless noted
How it was run: as §3

[20] = target: Peroxisome proliferator-activated receptor delta (Homo sapiens) (UniProt Q03181); assay: qHTS assay for small molecule agonists of peroxisome proliferator-activated receptor delta signaling (AID 588534; calls by dose curve); details: HEK293T PPARdelta-UAS-bla, beta-lactamase ratio, 18 h; series mostly up to 76.7 µM
Sequence of Peroxisome proliferator-activated receptor delta (Homo sapiens) (Q03181 whole entry, looked up): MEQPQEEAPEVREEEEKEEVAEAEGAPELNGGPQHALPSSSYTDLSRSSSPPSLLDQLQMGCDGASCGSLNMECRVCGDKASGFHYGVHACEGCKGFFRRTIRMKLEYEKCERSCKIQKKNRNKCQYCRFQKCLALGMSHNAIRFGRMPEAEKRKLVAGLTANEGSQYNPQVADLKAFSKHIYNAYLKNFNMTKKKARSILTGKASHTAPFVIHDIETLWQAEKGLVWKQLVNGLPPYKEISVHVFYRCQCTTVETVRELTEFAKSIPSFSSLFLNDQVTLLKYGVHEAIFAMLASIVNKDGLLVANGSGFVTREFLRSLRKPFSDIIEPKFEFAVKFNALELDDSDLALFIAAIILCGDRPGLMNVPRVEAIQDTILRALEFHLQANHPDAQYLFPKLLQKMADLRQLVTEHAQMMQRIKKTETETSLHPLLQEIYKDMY
How it was run: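 Cell-based beta-lactamase reporter assay run in agonist mode: cells seeded and incubated 5 hrs at 37 C, compounds added and incubated 18 hrs at 37 C. CCF4 dye fluorescence read after 2 hrs at RT; EC50 and efficacy from Hill fits.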

## NCCc1ccccc1
[1]
  Potency: inactive
[2]
  Potency: inactive
[3]
  Potency: inactive
[4]
  Potency: inactive
[5]
  Potency: inactive
[6]
  Potency: inactive
[7]
  Potency: inactive
[8]
  Potency: inactive
[9]
  outcome: inactive
[10]
  Potency: inactive
[11]
  outcome: inactive

## c1cncc([C@@H]2CCCCN2)c1
[12]
  outcome: inactive
[13]
  Potency: inactive

## CN(C)Cc1c[nH]c2ccccc12
[12]
  outcome: inactive
[14]
  Potency: 15.8 µM (active)
[15]
  Potency: inactive
[13]
  Potency: inactive
[1]
  Potency: inactive
[2]
  Potency: inactive
[3]
  Potency: inactive
[4]
  Potency: inactive
[5]
  Potency: inactive
[6]
  Potency: inactive
[7]
  Potency: inactive
[8]
  Potency: inactive
[9]
  outcome: inactive
[10]
  Potency: inactive
[11]
  outcome: inactive

## CN1C2CCC1CC(OC(=O)C(CO)c1ccccc1)C2 (stereo unspecified)
[16]
  Potency: inactive
[17]
  parasite growth, % of DMSO control: 88.6%
[18]
  parasite growth, % of control (lower = inhibition): 62.2%
[19]
  growth, % of control: 108%

## N[C@@H](Cc1ccc(O)c(O)c1)C(=O)O
[20]
  Potency: inactive

## CCCCCCCCCC(=O)O
[20]
  Potency: inactive

## C[N+](C)(C)CCO
[15]
  Potency: inactive

## CC(=O)O[C@H]1C[C@@H]2CC[C@H]3[C@H]4C[C@H]([N+]5(C)CCCCC5)[C@@H](OC(C)=O)[C@@]4(C)CC[C@@H]3[C@@]2(C)C[C@H]1[N+]1(C)CCCCC1
[17]
  parasite growth, % of DMSO control: 73.3%
[18]
  parasite growth, % of control (lower = inhibition): 58.4%
[19]
  growth, % of control: 72.7%

## Cc1cn([C@@H]2C[C@@H](O)[C@H](CO)O2)c(=O)[nH]c1=O
[17]
  parasite growth, % of DMSO control: 93.3%
[18]
  parasite growth, % of control (lower = inhibition): 94.9%
[19]
  growth, % of control: 59.6%

## CC(C)COC(=O)OCN1C(=O)CN(CCN2CC(=O)N(COC(=O)OCC(C)C)C(=O)C2)CC1=O
[15]
  Potency: inactive
[16]
  Potency: inactive

## COC(=O)C[C@](O)(CCCC(C)(C)O)C(=O)O[C@@H]1C(OC)=C[C@]23CCCN2CCc2cc4c(cc2[C@H]13)OCO4
[15]
  Potency: inactive
[17]
  parasite growth, % of DMSO control: 70%
[18]
  parasite growth, % of control (lower = inhibition): 67.1%
[19]
  growth, % of control: 76.2%

## Cc1ccccc1O
[12]
  outcome: inactive
[14]
  Potency: inactive
[20]
  Potency: inactive

## CC(=O)[C@H]1CC[C@H]2[C@@H]3CCC4=CC(=O)CC[C@]4(C)[C@H]3CC[C@]12C
[14]
  Potency: inactive
[13]
  Potency: inactive
[16]
  Potency: inactive
[17]
  parasite growth, % of DMSO control: 38.5%
[18]
  parasite growth, % of control (lower = inhibition): 30.4%
[19]
  growth, % of control: 31%
